We go through 39 compounds from the supplement of paper PMC4709259.

Where a name gives a salt, the structure may show the parent alone. ± gives the standard deviation.

In this test the test system is Jurkat. The test can be described thus: mean cell size (FSC-A) relative to DMSO control (fraction of control); higher = larger cells. The following applies: 48 h. A digest of the protocol:
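Jurkat cells at 600 cells/µl were incubated for 1 h and then treated for 48h with the Enzo Screen-Well FDA Approved Drug Library v2.0 at 25µM, with DMSO at 0.9% (v/v) final. Compounds that reduced counts below 20% of controls were retested in 10-fold dilutions down to 25nM. Cell count and mean cell size, taken as forward scatter area, were measured by flow cytometry relative to solvent-only controls. Each plate carried 6-12 controls, and values are means of 3 biological replicates.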
`CC(C)(C)NC(=O)[C@@H]1CN(Cc2cccnc2)CCN1C[C@@H](O)C[C@@H](Cc1ccccc1)C(=O)N[C@H]1c2ccccc2C[C@H]1O` [Indinavir] (concentration: 25 µM) yielded a mean cell size of 0.93 ± 0.056.

In turn, `CCOC(=O)C1=C(COCCN)NC(C)=C(C(=O)OC)C1c1ccccc1Cl` (centres undefined) [Amlodipine] (concentration: 25 µM) showed a mean cell size of 1.06 ± 0.053.

`COC(=O)CCc1ccc(OCC(O)CNC(C)C)cc1` (centres undefined) [Esmolol] (concentration: 25 µM) showed a mean cell size of 0.9278 ± 0.0077.

In turn, `CNCC[C@@H](Oc1ccccc1C)c1ccccc1` [Atomoxetine·HCl] (concentration: 25 µM) returned a mean cell size of 0.996 ± 0.05.

As for `Cn1nnc2c(C(N)=O)ncn2c1=O` [Temozolomide] (concentration: 25 µM), the mean cell size stood at 0.959 ± 0.052.

Turning to `Cn1c(=O)c2[nH]cnc2n(C)c1=O` [Aminophylline] (concentration: 25 µM), the mean cell size came out at 0.96 ± 0.035.

Turning to `C[C@H]1C[C@H]2[C@@H]3CCC4=CC(=O)C=C[C@]4(C)[C@@]3(F)[C@@H](O)C[C@]2(C)[C@@]1(O)C(=O)CO` [Betamethasone] (concentration: 25 µM), the mean cell size is 0.914 ± 0.018.

The compound `CC(C)n1c(/C=C/[C@H](O)C[C@H](O)CC(=O)O)c(-c2ccc(F)cc2)c2ccccc21` [Fluvastatin·Na] (concentration: 25 µM) had a mean cell size of 0.972 ± 0.059.

`Nc1ccc(S(=O)(=O)c2ccc(N)cc2)cc1` [Dapsone] (concentration: 25 µM): the mean cell size came to 0.9573 ± 0.0072.

`COC(=O)C1=C(C)NC(C)=C(C(=O)OCCN(C)Cc2ccccc2)C1c1cccc([N+](=O)[O-])c1` (centres undefined) [Nicardipine·HCl] (concentration: 25 µM) yielded a mean cell size of 1.01 ± 0.071.

The compound `CC(C)c1c(C(=O)Nc2ccccc2)c(-c2ccccc2)c(-c2ccc(F)cc2)n1CC[C@@H](O)C[C@@H](O)CC(=O)O` [Atorvastatin Calcium] (concentration: 25 µM) came in with a mean cell size of 1.05 ± 0.028.

Compound `CN(C)CCOC(c1ccc(Cl)cc1)c1ccccn1` (centres undefined) [Carbinoxamine Maleate] (concentration: 25 µM) had a mean cell size of 0.968 ± 0.054.

`NCCCC[C@H](N[C@@H](CCc1ccccc1)C(=O)O)C(=O)N1CCC[C@H]1C(=O)O` [Lisinopril·2H2O] (concentration: 25 µM) returned a mean cell size of 0.955 ± 0.022.

`O=C(CCCN1CCC(O)(c2ccc(Cl)cc2)CC1)c1ccc(F)cc1` [Haloperidol] (concentration: 25 µM) displayed a mean cell size of 1.04 ± 0.057.

`CN1C(CCl)Nc2cc(Cl)c(S(N)(=O)=O)cc2S1(=O)=O` (centres undefined) [Methyclothiazide] (concentration: 25 µM) came in with a mean cell size of 0.982 ± 0.048.

`Nc1nc(Cl)nc2c1ncn2[C@@H]1O[C@H](CO)[C@@H](O)[C@@H]1F` [Clofarabine] (concentration: 25 nM): the mean cell size is 1.18 ± 0.048.

As for `C[C@]12C=CC(=O)C=C1CC[C@@H]1[C@@H]2C(=O)C[C@@]2(C)[C@H]1CC[C@]2(O)C(=O)CO` [Prednisone] (concentration: 25 µM), the mean cell size came to 1 ± 0.042.

On to `CN(C)CCc1c[nH]c2ccc(C[C@H]3COC(=O)N3)cc12` [Zolmitriptan] (concentration: 25 µM), for which the mean cell size was 0.996 ± 0.017.

For the compound `COC(=O)[C@@H]1CC2=CC(=O)CC[C@]2(C)[C@@]23O[C@@H]2C[C@@]2(C)[C@@H](CC[C@@]24CCC(=O)O4)[C@H]13` [Eplerenone] (concentration: 25 µM), the mean cell size turned out to be 1.19 ± 0.035.

Regarding `CNC[C@H](O)c1ccc(O)c(O)c1` [Epinephrine (L-(-)-Epinephrine-(+)-Bitartrate)] (concentration: 25 µM), the mean cell size was determined as 0.959 ± 0.053.

In the case of `CC(C)c1ccc2oc3nc(N)c(C(=O)O)cc3c(=O)c2c1` [Amlexanox] (concentration: 25 µM), the mean cell size turned out to be 0.923 ± 0.018.

Turning to `CCN(CC)CC(=O)Nc1c(C)cccc1C` [Lidocaine·HCl·H2O] (concentration: 25 µM), the mean cell size was found to be 1.01 ± 0.033.

`CC(C)c1nc(N(C)S(C)(=O)=O)nc(-c2ccc(F)cc2)c1/C=C/[C@@H](O)C[C@@H](O)CC(=O)O` [Rosuvastatin Calcium] (concentration: 25 µM) displayed a mean cell size of 1.19 ± 0.041.

For the compound `CC(=O)[C@H]1CC[C@H]2[C@@H]3CCC4=CC(=O)CC[C@]4(C)[C@H]3CC[C@]12C` [Progesterone] (concentration: 25 µM), the mean cell size was found to be 1 ± 0.045.

`Nc1cc(-c2ccncc2)c[nH]c1=O` [Amrinone] (concentration: 25 µM) returned a mean cell size of 0.965 ± 0.031.

Turning to `NC[C@H]1O[C@H](O[C@H]2[C@H](O)[C@@H](O[C@H]3O[C@H](CO)[C@@H](O)[C@H](N)[C@H]3O)[C@H](N)C[C@@H]2N)[C@H](N)C[C@@H]1O` [Tobramycin] (concentration: 25 µM), the mean cell size was 1.01 ± 0.054.

`CC1=C(/C=C/C(C)=C/C=C/C(C)=C/C(=O)O)C(C)(C)CCC1` [Tretinoin] (concentration: 25 µM) came in with a mean cell size of 0.88 ± 0.031.

`CC1(C)C[C@@H]1C(=O)N/C(=C\CCCCSC[C@H](N)C(=O)O)C(=O)O` [Cilastatin·Na] (concentration: 25 µM) registered a mean cell size of 0.942 ± 0.011.

Consider `Cc1ccccc1N1C(=O)c2cc(S(N)(=O)=O)c(Cl)cc2NC1C` (centres undefined) [Metolazone] (concentration: 25 µM), for which the mean cell size worked out at 0.997 ± 0.03.

`C[C@]12C=CC(=O)N[C@@H]1CC[C@@H]1[C@@H]2CC[C@]2(C)[C@@H](C(=O)Nc3cc(C(F)(F)F)ccc3C(F)(F)F)CC[C@@H]12` [Dutasteride] (concentration: 25 µM) came in with a mean cell size of 0.983 ± 0.052.

Turning to `CC[C@H]1OC(=O)[C@H](C)C(=O)[C@H](C)[C@@H](O[C@@H]2O[C@H](C)C[C@H](N(C)C)[C@H]2O)[C@](C)(OC)C[C@@H](C)C(=O)[C@H](C)[C@H]2N(CCCCn3cnc(-c4cccnc4)c3)C(=O)O[C@]12C` [Telithromycin] (concentration: 25 µM), the mean cell size was 0.921 ± 0.049.

In the case of `CC(C)[N+]1(C)[C@@H]2CC[C@H]1CC(OC(=O)C(CO)c1ccccc1)C2` (some centres undefined) [Ipratropium·Br] (concentration: 25 µM), the mean cell size stood at 1.01 ± 0.029.

`C[C@@H]1O[C@@H]1P(=O)(O)O` [Fosfomycin Calcium] (concentration: 25 µM) showed a mean cell size of 0.916 ± 0.036.

Take `CCS(=O)(=O)CCn1c([N+](=O)[O-])cnc1C` [Tinidazole] (concentration: 25 µM): the mean cell size is 0.992 ± 0.049.

As to `CN1CCN2c3ncccc3Cc3ccccc3C2C1` (centres undefined) [Mirtazapine] (concentration: 25 µM), the mean cell size was 0.958 ± 0.033.

The compound `CO/N=C(\C(=O)N[C@@H]1C(=O)N2C(C(=O)O)=C(COC(C)=O)CS[C@H]12)c1csc(N)n1` [Cefotaxime Acid] (concentration: 25 µM) gave a mean cell size of 0.944 ± 0.025.

Compound `CN1C(=O)OC(C)(C)C1=O` [Trimethadione] (concentration: 25 µM) showed a mean cell size of 1.07 ± 0.016.

Compound `CCOC(=O)[C@H](CCc1ccccc1)N[C@@H](C)C(=O)N1[C@H](C(=O)O)C[C@@H]2CCC[C@@H]21` [Ramipril] (concentration: 25 µM) had a mean cell size of 1.01 ± 0.029.

Compound `NC(=O)N[C@@H](CCC(=O)O)C(=O)O` [Carglumic Acid] (concentration: 25 µM) displayed a mean cell size of 0.936 ± 0.037.
